D3 ag: D3 dopamine receptor (human) agonism; D3R DiscoveRx beta-arrestin cells, luminescence, 90 min; 410,000 compounds, 0.58% hits; max activation, %; AID 652048; P35462; in the data active = max activation above about 30%; also: 0% is about no effect
Target sequence (P35462 whole entry, looked up): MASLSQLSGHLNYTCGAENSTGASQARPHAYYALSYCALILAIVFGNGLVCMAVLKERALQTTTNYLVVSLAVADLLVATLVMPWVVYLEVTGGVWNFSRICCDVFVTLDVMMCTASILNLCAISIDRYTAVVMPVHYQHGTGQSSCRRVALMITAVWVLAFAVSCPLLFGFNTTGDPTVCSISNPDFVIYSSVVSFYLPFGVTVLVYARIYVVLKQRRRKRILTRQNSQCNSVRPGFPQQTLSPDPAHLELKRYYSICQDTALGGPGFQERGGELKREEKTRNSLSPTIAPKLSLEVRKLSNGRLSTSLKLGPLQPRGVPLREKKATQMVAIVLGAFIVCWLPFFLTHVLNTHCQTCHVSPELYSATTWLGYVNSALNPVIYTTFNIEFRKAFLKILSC
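Agonist-mode cell screen: cells plated at 1500/well and incubated overnight at 37 °C, then exposed to library compounds for 90 min at 37 °C. Detection reagent was added for 30–60 min at room temperature, and luminescence was read.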
D3 antag: blocks the human D3 dopamine receptor | P35462 | D3R cells, DiscoveRx beta-arrestin luminescence, antagonist mode; hits give low values | max response, negative = inhibition, % | 360,000 compounds, 2.5% hits; in the data active = max response below about -50%; inconclusive = no clear call, values can overlap the other calls; also: % is scaled to controls: 0 for no effect and ±100 for the full control effect
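Cells expressing the human receptor were seeded at 1500 cells/well, incubated overnight at 37 degrees C in 5% CO2, then exposed to library compounds with dopamine controls for 90 minutes at 37 degrees C before luminescent detection.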
DT40 TDP1 CPT: growth inhibition of DT40 Tdp1-/-;hTDP1 cells with camptothecin (screen for TDP1 inhibitors); chicken DT40 Tdp1-/-;hTDP1 cells + 20 nM CPT, ATP luminescence, 48 h; Potency, µM (doses to about 46.2 µM), for inactives: at the highest dose activity change, negative = growth inhibition, most hits filed as inhibitors; 420,000 compounds, 12% hits; also: potency is read from the fitted curve at half-maximal effect; % is scaled to controls: 0 for no effect and ±100 for the full control effect; nearly all actives have a fitted effect of over 55% in size
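Chicken DT40 Tdp1-/- cells complemented with human TDP1, 400 cells/well, exposed to compounds plus 20 nM camptothecin for at least 48 h at 37 C; viability read as ATP content by CellTiter-Glo luminescence.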
ClpP mod: qHTS Assay for Activators of ClpP; ATP-dependent Clp protease proteolytic subunit (Bacillus subtilis (strain 168)), P80244; purified B. subtilis ClpP, FRET peptide cleavage, 20 min; Potency, µM (series often up to 57.5 µM), without a hit: top-dose activity change, negative = active; 340,000 compounds, 1.9% hits; AID 651965, 2013; active = well fitted falling curve with a large enough effect; inconclusive = small, poorly fitted or top-dose-only effect; inactive = no such curve, though single readings can be large or run the other way; also: potency is read from the fitted curve at half-maximal effect; the source files actives as falling curves though it sought activators and does not explain the sign; nearly all actives have a fitted effect of over 65% in size
Target sequence (P80244 whole entry, looked up): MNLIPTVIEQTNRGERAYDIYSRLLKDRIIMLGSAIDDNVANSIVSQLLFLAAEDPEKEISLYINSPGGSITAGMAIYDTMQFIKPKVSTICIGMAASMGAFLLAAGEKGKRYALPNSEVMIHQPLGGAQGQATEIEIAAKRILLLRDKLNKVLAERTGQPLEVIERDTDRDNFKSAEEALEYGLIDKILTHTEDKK
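ClpP 10 microg/mL final, pH 8 Tris/KCl buffer with BSA, glycerol, Tween-20; compound pinned in; FRET-FV substrate; RT 20 min; Ex320/Em430; ΔFRET vs ADEP 5.8 microM, DMSO, no enzyme.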
DT40 TDP1 no CPT: qHTS for Inhibitors of human tyrosyl-DNA phosphodiesterase 1 (TDP1): qHTS in cells in absence of CPT | DT40 Tdp1-/- hTDP1 cells, no CPT, ATP luminescence, 48 h | Potency, µM (highest dose often 46.2 µM), inactives show top-dose activity change, negative = growth inhibition, hits mostly inhibitors | 420,000 compounds, 15% hits | AID 686978, 2013; also: potency is read from the fitted curve at half-maximal effect; % is scaled to controls: 0 for no effect and ±100 for the full control effect; nearly all actives have a fitted effect of over 55% in size
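Chicken DT40 Tdp1-/- cells complemented with human TDP1, screened without camptothecin (DMSO vehicle only), 400 cells/well. Compounds pin-transferred, cells incubated at 37 °C for at least 48 hr. Growth read as ATP-dependent luminescence (CellTiter-Glo, 30 min at RT).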
IL1B secr inh: inhibitors of inflammasome signaling (IL-1 beta secretion) | THP-1 LPS/ATP IL-1B secretion, AlphaLISA, 16 h; hits give low values | AID 743279 | activity change, % at 57.5 µM | 360,000 compounds, 4.7% hits; in the data active = activity change below about -50%; inconclusive = mostly about -30% to -49%; also: % is scaled to controls: 0 for no effect and ±100 for the full control effect
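Secreted IL-1B measured by AlphaLISA bead assay after 16 h compound exposure of THP-1 cells; compounds (final up to 57.5 uM) added 1 h before LPS (250 ng/mL) and ATP (1.25 mM) stimulation; lower signal means less secretion.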
Starred values were filed as active, the others as inactive; ? = inconclusive; . = no result given. The list is not random: actives were taken first. Their share in the collection is about 21%. Unless noted, calls follow the shape of the dose curve; as a rule, active = well fitted inhibition curve with a large enough effect; inconclusive = small, poorly fitted or top-dose-only effect; inactive = flat fitted curve, though single readings scatter.

SMILES | D3 ag | D3 antag | DT40 TDP1 CPT | ClpP mod | DT40 TDP1 no CPT | IL1B secr inh
COc1ccc(CCNC(=O)C2c3ccccc3C(=O)N2Cc2ccccc2)cc1OC (centres undefined) | 5 | . | -4% | -3% | ? | .
Cc1cccc(-n2cc(CN3CCCN(C=O)CC3)c(-c3cccc(F)c3)n2)c1 | -8 | 9 | ? | -1% | ? | -11
CC(=O)c1cccc(N(C(=O)Cn2nnc3ccccc32)C(C(=O)NCc2ccccc2)c2ccc(F)cc2)c1 (centres undefined) | -12 | . | ? | 1% | ? | .
O=C(Cc1ccccc1)N(c1ccccc1)c1ccccc1 | 1 | 6 | ? | 1% | ? | -3
CCOc1ccc(NC(=O)C(Cc2ccccc2)N2C(=O)c3cccc4cccc(c34)C2=O)cc1 (centres undefined) | 1 | 9 | 12µM* | . | 8.2µM* | 93
CCCCOc1ccccc1Cn1c(=O)oc2ccccc21 | -3 | -3 | 2% | -1% | ? | 0
COC(=O)c1ccccc1NC(=O)c1nn(C)c2c1COc1ccccc1-2 | 6 | . | -5% | -4% | -2% | .
O=C(/C=C/c1cc(Br)ccc1F)OCC(=O)N1CCCC1 | -5 | 6 | -2% | -1% | 4% | -23
COc1ccccc1N1N=C(c2ccc([N+](=O)[O-])cc2)CC1c1ccccc1 (centres undefined) | -6 | -9 | ? | . | ? | -15
O=c1c(C(c2nnnn2C2CCCCC2)N2CCCCC2)coc2ccc(Cl)cc12 (centres undefined) | -1 | -13 | ? | -11% | 21µM* | -19
CCOCCCn1c(SCC(=O)Nc2oc(C)c3c(C)n[nH]c(=O)c23)nc2ccccc2c1=O | -1 | 11 | 23µM* | . | ? | -25
Cc1ccc(C(=O)Nc2ccccc2C(=O)O)cc1S(=O)(=O)Nc1ccccc1 | 29 | 93 | -29% | 1% | 23µM* | 10
CCOc1ccc(NC(=O)N2CCC(n3c(=O)[nH]c4ccccc43)CC2)cc1 | 4 | 10 | ? | 0% | ? | ?
COc1ccc(Cc2n[nH]c(=S)n2C)cc1Br | -5 | -8 | 1% | . | -10% | -68*
Cn1c(C(=O)N2CCN(C(=O)c3ccco3)CC2)cc2c(=O)n(C)c3ccccc3c21 | 6 | 17 | -11% | -8% | ? | -28
COCc1ccc(C(=O)Nc2cccc(S(=O)(=O)N(C)c3ccccc3)c2)cc1 | 10 | 25 | 18µM* | . | 18µM* | -13
CCCCOc1ccc(S(=O)(=O)Nc2cccnc2)cc1 | 17 | 39 | 9.2µM* | -1% | 10µM* | -17
CCOC(=O)c1c(NC(=O)Cc2ccccc2)sc2c1CCN(CC)C2 | -14 | -64* | ? | -7% | ? | ?
O=C(NCCN1C(=O)S/C(=C\c2ccc(F)cc2)C1=O)c1cccc(S(=O)(=O)N2CCOCC2)c1 | -7 | 17 | 23µM* | 1% | 16µM* | 0
C[C@@H]1c2ccccc2CN1CC1=NCCN1 | . | . | ? | . | -28% | .
CCc1nn2c(=O)c(S(=O)(=O)Nc3ccc(Br)cc3F)c(C)nc2s1 | -5 | . | -28% | 2% | -25% | .
COc1ccc(C(=O)c2[nH]c(N)c(C(=O)NCCc3c[nH]c4ccccc34)c2-c2c(F)cccc2Cl)cc1 | 4 | 9 | 16µM* | -2% | 15µM* | -9
CC/C(=N\NC(=S)Nc1ccc(OC)cc1)c1ccc(OC(F)F)cc1 | 15 | ? | 2.9µM* | 0% | 5.8µM* | 17
Cc1ccc(-c2noc(N=O)c2NO)cc1 | 7 | 10 | 21µM* | . | 23µM* | -96*
COc1ccc(CCNC(=O)c2ccc3c(c2)N(Cc2ccccc2F)C(=O)c2ccccc2S3=O)cc1OC (centres undefined) | 0 | . | 15µM* | -6% | 26µM* | .
SMILES | D3 ag | D3 antag | DT40 TDP1 CPT | ClpP mod | DT40 TDP1 no CPT | IL1B secr inh
CC(=O)N1CCC2(CC1)CCN(c1ccccc1)CC2 | . | . | 13% | . | -5% | .
CC1CCCC(C)N1C(=O)CSc1nc2ccccc2s1 (centres undefined) | 0 | -4 | ? | 3% | ? | 36
COc1ccc(C(=O)Nc2ccc(C(=O)N3CCOCC3)cc2)cc1OC | -2 | 1 | -17% | . | -11% | 7
COc1ccc(NC(=O)c2nc(-c3ccc(C)cc3)n3c2CCCCC3)cc1 | -7 | . | ? | -26% | 16µM* | .
Cc1cc(NC(=O)c2ccc(Br)o2)cc(-c2nc3ccccc3o2)c1O | -14 | . | . | 1% | . | .
O=C(Nc1ccccc1)c1cc(C2CCCCN2S(=O)(=O)c2cccs2)on1 (centres undefined) | 3 | 8 | -27% | -5% | ? | -14
Cc1ccc(O)c(Nc2c3ccccc3nc3ccccc23)c1 | 5 | 0 | 16µM* | -2% | ? | -95*
COc1ccc(N2CCN(C(=O)CSc3nnc(-c4cc5ccccc5cc4O)n3C)CC2)cc1 | 22 | -2 | 23µM* | -7% | 18µM* | -11
C=CCC1(CC=C)CCCN1C(=O)c1cc(COc2ccc(C)nc2)on1 | 9 | 12 | 2.6µM* | 4% | 0.92µM* | -8
CCOC(=O)Nc1nnc(/C=C/c2ccc(OC)cc2)s1 | -13 | -56* | -26% | 13µM* | ? | 11
CC1C(=O)NN=C1C(=O)N/N=C/c1cccs1 (centres undefined) | 3 | 10 | -24% | 0% | -28% | 0
Cc1cc(C)c2sc(N(CCN(C)C)C(=O)c3c(F)cccc3F)nc2c1 | -9 | -26 | -29% | . | ? | -71*
CCOc1ccc(C(=O)NC(=S)Nc2ccc(NC(=O)CC)cc2)cc1[N+](=O)[O-] | -8 | -9 | -14% | 1% | -22% | 0
